CASP6 VEID inh: human caspase-6 inhibitors, primary screen, biochemical, VEID-R110 fluorescence, single point, set 2. P55212. purified caspase-6, Z-VEID-R110 cleavage fluorescence. inhibition, % at 12.5 µM. 350,000 tested, 0.53% active;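 active means mean inhibition across replicates at least about 35%, with every replicate also reaching that limit, limit read from the data; inconclusive means only one of the two criteria met; inactive means neither criterion met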
SUMO Mot1 rescue: yeast Mot1-301 growth rescue at high temperature, primary screen, SUMOylation pathway inhibitor project, S. cerevisiae, ATP luminescence, 38.5C. S. cerevisiae Mot1-301 growth rescue; percent above DMSO median, 100 means doubled. 320,000 tested, 1% active. growth rescue, % at 18.8 µM;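 active means every valid replicate shows activation above 250% relative to neutral control wells; inactive means the rest, any valid replicate at or below 250%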
ALR inh: inhibitors of human ALR sulfhydryl oxidase, primary screen, biochemical, H2O2 detection, HRP-luminol luminescence, single point | inhibition, % (concentration not given with the values) | purified ALR, DTT oxidation | 290,000 tested, 3.8% active | AID 485317, 2010 | FAD-linked sulfhydryl oxidase ALR (Homo sapiens), P55789;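 active means mean replicate inhibition above about 79%, with every replicate also reaching it, limit read from the data; inconclusive means only one of the two criteria met; inactive means mean below limit and not every replicate reaching it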
Glyco luc inh: increase of ERlucT glycosylation luciferase signal, primary screen, N-linked glycosylation inhibitor project, D54 ERlucT cells, luminescence, set 2 | D54 ERlucT glycosylation luciferase reporter, 24 h; percent of 100 nM tunicamycin response | reporter increase, % at 12.5 µM | 360,000 tested, 0.23% active;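 active means mean luciferase reporter signal, scaled so untreated is 0 and the glycosylation-blocking control 100, at or above a set limit in every replicate; inconclusive means mean reaches the limit but not every replicate does; inactive means mean below the limit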;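 further: luciferase carries N-glycosylation sites so blocking glycosylation raises the light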
NSD2 inh: NSD2 histone methyltransferase inhibitors, primary screen, biochemical, AlphaScreen, single concentration, set 2; Histone-lysine N-methyltransferase NSD2 (Homo sapiens), O96028; NSD2 peptide methylation, 120 min; inhibition, % at 12.5 µM; 310,000 tested, 0.54% active; in the data active means inhibition above about 50%
CDK5 p35 inh: inhibitors of human CDK5/p35 kinase, primary screen, biochemical, single concentration; 330,000 tested, 0.01% active; inhibition, % at 10 µM; AID 488839, 2010; Recombinant CDK5/p35, ADP-Glo luminescence, 60 min; Cyclin-dependent kinase 5 (Homo sapiens) + Cyclin-dependent kinase 5 activator 1 (Homo …;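 active means highest replicate inhibition of at least 50% and at least 75% of replicates reaching 50%; inconclusive means only one of the two criteria met; inactive means both criteria failed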
Alpha artifact: AlphaScreen signal interference with preloaded methylated product, dose response, artefact control for NSD2 inhibitor project, biochemical, cherry-picked samples. shares compounds with NSD2 inh. AlphaScreen artifact counterscreen, preloaded methylated H4 peptide. AC35, µM (doses to about 10 µM). 1,500 tested, 9.4% active. AID 1053174, 2014; call rule not given here
A number is an active result; – = inactive; ? = inconclusive; · = not tested or not shown; + = active, no number. Hits are enriched below; roughly 3.9% of the tested compounds scored in any of these assays.

SMILES	CASP6 VEID inh	SUMO Mot1 rescue	ALR inh	Glyco luc inh	NSD2 inh	CDK5 p35 inh	Alpha artifact
CCCCCSc1cc(OC)c(CCNC)cc1OC	·	–	·	–	61	–	–
Cn1c(=O)[nH]c2nncnc2c1=O	43	–	–	–	54	–	–
Cc1cc(/C=C2\C(=O)NC(=O)N(c3cccc(F)c3)C2=O)c(C)n1-c1cc(C(=O)O)cc(C(=O)O)c1	–	–	?	–	81	–	–
CCCCn1c(NC(=O)c2ccco2)c(C(=O)OCC)c2nc3ccccc3nc21	·	–	–	–	175	–	–
C[C@H]1CCCC(=O)CCC/C=C/c2cc(O)cc(O)c2C(=O)O1	–	–	·	–	·	–	·
CC(C)N1C(=O)/C(=C/C=C/c2ccco2)C(=O)N(Cc2ccco2)C1=O	·	–	98	30	107	–	8.5µM
COc1cc(O)cc2c1C(=O)OC(C)CCCC(=O)CCC/C=C\2 (stereo unspecified)	–	–	–	–	54	–	–
COC(=O)C1=Nc2ccccc2/C1=C\c1c(O)n(-c2ccc(Br)cc2)c(=O)[nH]c1=O	–	–	·	–	61	–	–
O=C(Cc1ccccn1)N1CCCCN2[C@H](C1)[C@@H](c1ccc(Br)cc1)[C@@H]2CO	–	·	·	·	·	·	·
O=C(Cc1cccnc1)N1CCCCN2[C@H](C1)[C@@H](c1ccc(/C=C/c3ccccc3)cc1)[C@@H]2CO	–	·	·	·	·	·	·
O=C(Cc1ccccn1)N1CCCCN2[C@H](CO)[C@@H](c3ccc(-c4ccccc4F)cc3)[C@@H]2C1	–	·	·	·	·	·	·
COC(=O)[C@H]1[C@H](CO)[C@H]2Cn3c(cccc3=O)[C@@H]1N2C(=O)C1CCC1	–	·	·	·	·	·	·
CCn1nc(-c2cccs2)nc2c(=O)n(C)c(=O)nc1-2	·	·	·	–	·	–	·
O=C(NC1CN2CCC1CC2)c1cccc(Cl)c1 (stereo unspecified)	–	–	–	–	–	–	·
CCn1nc(/C=C/c2ccccc2)nc2c(=O)n(C)c(=O)nc1-2	·	·	·	–	+	–	–
O=[N+]([O-])c1ccc(NC2CCCC2)c2ccncc12	·	–	–	–	–	–	·
COC(=O)c1nc(-c2ccc3c(n2)C(=O)C(N)=C(OC)C3=O)c(N)c(-c2ccc(OC)c(OC)c2O)c1C	54	–	–	–	55	–	–
C=C(C)c1cccc(C(C)(C)NC(=O)NC2CN3CCC2CC3)c1 (stereo unspecified)	·	–	·	–	51	–	–
Cc1ccc(OC(=O)N(C)C[C@@H]2OCc3ccccc3-c3c(n(C)c4ccccc34)C(=O)N([C@@H](C)CO)C[C@@H]2C)cc1	–	·	·	·	·	·	·
O=[N+]([O-])c1ccc(N2CCCC2)c2ccncc12	–	·	–	–	71	–	–
CN(C)C(CNC(=O)Cc1ccc(Br)cc1)c1ccccc1 (stereo unspecified)	–	–	–	–	53	–	–
O=C(Cc1cccnc1)N1CCCCN2[C@H](CO)[C@@H](c3ccc(C#CC4(O)CCCC4)cc3)[C@@H]2C1	–	·	·	·	·	·	·
COc1ccc(C#Cc2ccc([C@H]3[C@@H](CO)N4CCCCN(C(=O)Cc5ccccc5)C[C@H]34)cc2)cc1	–	·	·	·	·	·	·
COC(=O)[C@H]1[C@H](CO)[C@H]2Cn3c(ccc(C4=CCCCC4)c3=O)[C@@H]1N2C(=O)Cc1ccccn1	–	·	·	·	·	·	·
O=C(Cc1ccccn1)N1CCCCN2[C@@H](CO)[C@H](c3ccc(Br)cc3)[C@@H]2C1	–	·	·	·	·	·	·
SMILES	CASP6 VEID inh	SUMO Mot1 rescue	ALR inh	Glyco luc inh	NSD2 inh	CDK5 p35 inh	Alpha artifact
N#Cc1cccc(-c2ccc([C@H]3[C@@H](CO)N4CCCCN(C(=O)Cc5cccnc5)C[C@H]34)cc2)c1	–	·	·	·	·	·	·
CN(C)c1ccc(/C=C/C=C/c2sc3ccccc3[n+]2C)cc1	–	–	–	–	57	–	10µM
COc1cc(/C=C2/C(=O)NC(=O)N(c3ccccc3)C2=O)ccc1O	–	–	–	–	–	–	·
COc1ccccc1/C=C1\C(=O)NC(=S)N(c2ccccc2)C1=O	·	–	–	–	–	–	·
CCCC#Cc1ccc([C@H]2[C@@H](CO)N3CCCCN(C(=O)Cc4ccccn4)C[C@@H]23)cc1	–	·	·	·	·	·	·
COc1ccc(CN2C(=O)NC(=O)/C(=C\c3ccco3)C2=O)cc1	82	–	–	–	51	–	–
NC(=O)C1CCN(/C=C2\C(=O)NC(=O)N(Cc3ccco3)C2=O)CC1	–	–	–	–	·	–	·
O=C1NC(=O)N(c2ccccc2)C(=O)/C1=C/c1ccoc1	·	–	–	–	51	–	–
O=C(c1cc2ccccc2oc1=O)N1CCC2(CC1)OCCO2	·	–	–	–	65	–	–
O=C(O)[C@@H]1[C@@H](CO)[C@@H]2Cn3c(ccc(-c4cccnc4)c3=O)[C@H]1N2S(=O)(=O)c1ccccc1F	–	·	·	·	·	·	·
O=C(Cc1cccnc1)N1CCCCN2[C@@H](CO)[C@H](c3ccc(C#CC4CC4)cc3)[C@@H]2C1	–	·	·	·	·	·	·
CC[n+]1c(/C=C/N(C)c2ccccc2)sc2ccc(Cl)cc21	·	–	·	–	–	–	·
CC[n+]1c(/C=C/C=C/c2ccc(N(C)C)cc2)sc2ccccc21	–	–	·	28	81	–	3.7µM
CCOc1cccc(N2C(=O)/C(=C/c3ccco3)C(=O)NC2=S)c1	87	–	·	–	123	–	2.6µM
CCc1cc(OC)c(CCN)cc1OC	–	·	·	·	·	·	·
COC(=O)C1=Nc2ccccc2/C1=C\c1c(O)n(-c2ccc(OC)cc2)c(=O)[nH]c1=O	·	–	–	–	–	–	·
